The supplement of paper PMC3545927
This is one part of the list. The hit rate among all sequences tested is not known here.

Molecular target: furin, P09958
Assay: furin cleavage Z-score vs untreated control; higher = more cleavage, active = 3.5 or more, inactive = 1 or less, 8 variable residues between constant flanks
Procedure, shortened: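 The cleavage Z-score is the log read count relative to furin-free reactions, lowess-adjusted and scaled by median absolute deviation. Counts came from sequencing DNA released from bead-bound 8-mer peptide–cDNA fusions after digestion with purified furin for 7.5, 15 or 30 min.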
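Note: purified furin at 1:10 enzyme:substrate in 50 mM HEPES pH 7.5.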

Chain of furin, P09958 (P09958 whole entry): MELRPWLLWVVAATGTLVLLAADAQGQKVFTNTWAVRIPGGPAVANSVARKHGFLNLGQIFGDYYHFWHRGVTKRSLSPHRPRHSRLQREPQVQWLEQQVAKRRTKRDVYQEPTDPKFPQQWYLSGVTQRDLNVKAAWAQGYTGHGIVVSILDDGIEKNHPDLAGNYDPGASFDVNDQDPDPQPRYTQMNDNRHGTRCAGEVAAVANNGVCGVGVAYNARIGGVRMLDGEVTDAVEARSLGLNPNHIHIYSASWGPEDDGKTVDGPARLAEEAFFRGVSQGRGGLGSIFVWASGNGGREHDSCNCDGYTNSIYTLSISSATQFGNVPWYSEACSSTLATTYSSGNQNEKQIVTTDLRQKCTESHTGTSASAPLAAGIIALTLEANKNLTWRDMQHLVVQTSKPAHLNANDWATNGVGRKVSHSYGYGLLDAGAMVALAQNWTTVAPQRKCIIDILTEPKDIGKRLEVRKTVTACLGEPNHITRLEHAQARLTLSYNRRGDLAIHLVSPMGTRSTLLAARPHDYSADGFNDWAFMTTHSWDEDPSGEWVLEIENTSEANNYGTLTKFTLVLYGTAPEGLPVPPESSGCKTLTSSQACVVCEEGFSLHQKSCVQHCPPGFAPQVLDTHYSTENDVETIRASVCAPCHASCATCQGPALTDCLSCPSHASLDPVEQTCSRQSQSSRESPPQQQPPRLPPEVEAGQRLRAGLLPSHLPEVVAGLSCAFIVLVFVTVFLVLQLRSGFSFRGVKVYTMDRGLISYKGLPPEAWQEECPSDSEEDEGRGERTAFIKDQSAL

Sequence	furin cleavage Z-score (7.5 min)	furin cleavage Z-score (15 min)	furin cleavage Z-score (30 min)
CARYPRNVEEAGNASASA [FS-2850]	4.99 (active)	7.34 (active)	7.13 (active)
CARYQRSHDDAGNASASA [FS-2320]	0.707 (inactive)	-0.328 (inactive)	0.764 (inactive)
CARRWREVEEAGNASASA [FS-2803]	-0.554 (inactive)	-1.56 (inactive)	0.0666 (inactive)
CARYPRDVRDAGNASASA [FS-2538]	8.26 (active)	9.51 (active)	6.93 (active)
CAVPPRYPRDAGNASASA [FS-311]	5.8 (active)	6.12 (active)	6.06 (active)
CARSLREFEEAGNASASA [FS-3087]	-2.22 (inactive)	0.955 (inactive)	0.853 (inactive)
CAATPCSAHLAGNASASA [HC2463]	0.828 (inactive)	1.41	1.31
CARHADVIPVAGNASASA [HC728]	-2.29 (inactive)	-0.0929 (inactive)	-1.98 (inactive)
CAAEVIAPAVAGNASASA [HC1032]	-0.225 (inactive)	-0.402 (inactive)	-0.162 (inactive)
CAVVCCSWSYAGNASASA [HC2048]	-1.44 (inactive)	-0.879 (inactive)	-0.0857 (inactive)
CANDSRHLRNAGNASASA [FS-1647]	0.543 (inactive)	0.626 (inactive)	1.57
CANDSRLKRQAGNASASA [FS-1038]	6.07 (active)	5.6 (active)	6.15 (active)
CAILWRLKRQAGNASASA [FS-1215]	10.9 (active)	9.84 (active)	7.41 (active)
